Test results taken from the supplement of paper PMC10498489.
About 330 (14%) of roughly 2,300 compounds showed activity. Not all results are given here. A number with no mark means an inactive call.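 The calls were made as follows: active = median modified Z-score above 1.96; inactive = 1.96 or below.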

These molecules were tested on HepG2 Srxn1-GFP reporter cells (+30 nM CDDO-Me) (assay: Srxn1-GFP intensity median modified Z-score relative to plate median; higher = stronger NRF2 / oxidative stress reporter activation, active = hit call of the paper). Settings: 10 µM; exposure time: 24h.
Summary of the method: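 The modified Z-score of GFP intensity was computed per plate, and the median over replicates is reported. HepG2 Srxn1-GFP BAC reporter cells in three replicate plates were treated for 24 h with compound at 10 μM plus an NRF2 activator at 30 nM (≤0.1% DMSO). Per-cell cytoplasmic GFP came from confocal images, excluding those with under 100 cells, and scaling used 1.4826 × median absolute deviation.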

Row | Structure (SMILES) | Srxn1-GFP intensity median modified Z-score
1 | COc1cc2occc2c2oc(=O)ccc12 [euspeclibcmpd1717] | -0.121
2 | O=C(O)Cc1ccccc1 [euspeclibcmpd2440] | -0.295
3 | NCCc1ccccc1 [euspeclibcmpd2078] | 0.0184
4 | NCC(=O)c1ccccc1 [euspeclibcmpd1673] | 3.04 (active)
5 | C[N+]1([O-])C2CCC1CC(OC(=O)C(CO)c1ccccc1)C2 (stereo not drawn) [euspeclibcmpd2322] | -0.247
6 | C=CCC1(C(C)CCC)C(=O)NC(=S)NC1=O (stereo not drawn) [euspeclibcmpd2148] | -0.0652
7 | O=P1(NCCBr)OCCCN1CCCl (stereo not drawn) | 0.805
8 | CNCC(O)c1ccc(O)cc1 (stereo not drawn) [euspeclibcmpd1199] | 0.983
9 | COC(=O)C1=CO[C@@H](C)C2CN3CC[C@]4(C(=O)Nc5ccccc54)C3C[C@H]12 (stereo partly drawn) [euspeclibcmpd2321] | -0.26
10 | CCCN(CCC)CCc1cccc2[nH]c(O)cc12 [euspeclibcmpd2384] | -0.25
11 | CCN(C(C)=O)c1cccc(-c2ccnc3c(C#N)cnn23)c1 [euspeclibcmpd886] | -0.312
12 | CC1(C)C(C=C(Cl)Cl)C1C(=O)OCc1cccc(Oc2ccccc2)c1 (stereo not drawn) [euspeclibcmpd989] | -0.481
13 | CC(N)Cc1ccc(O)cc1 (stereo not drawn) [euspeclibcmpd2033] | -0.0916
14 | O=C1C=CC(=O)c2ccccc21 [euspeclibcmpd1754] | 32.6 (active)
15 | O=C1c2ccccc2C(=O)c2ccccc21 [euspeclibcmpd2403] | -0.277
16 | O=C1C(=O)c2ccccc2-c2ccccc21 | 0.845
17 | O=c1c(O)c(-c2ccc(O)c(O)c2)oc2c(O)c(O)cc(O)c12 [euspeclibcmpd1684] | -0.455
18 | C[C@]12CCC3C(CC[C@H]4C[C@@H](O)CC[C@]34C)C1CCC2=O (stereo partly drawn) [euspeclibcmpd2371] | -0.083
19 | N[C@H](CO)Cc1ccccc1 [euspeclibcmpd1743] | -0.578

Row | Structure (SMILES) | Srxn1-GFP intensity median modified Z-score
20 | O=[N+]([O-])c1cc([As](=O)(O)O)ccc1O [euspeclibcmpd2449] | 14.6 (active)
21 | CC(=O)Nc1cc([As](=O)(O)O)ccc1O [euspeclibcmpd2446] | 0.0429
22 | O=[N+]([O-])c1ccc([As](=O)(O)O)cc1 [euspeclibcmpd2468] | 0.0717
23 | c1cncc(C2=NCCC2)c1 [euspeclibcmpd2209] | 0
24 | COc1ccc(/C=C/c2cc(O)cc(O)c2)cc1 [euspeclibcmpd1373] | 0.31
25 | COc1cc2c(cc1OC)[C@@]13CCN4CC5=CCOC6CC(=O)N2C1[C@H]6[C@H]5C[C@H]43 (stereo partly drawn) [euspeclibcmpd1053] | 1.74
26 | C=CCN1CCC23c4c5ccc(O)c4OC2C(=O)CC[C@@]3(O)[C@H]1C5 (stereo partly drawn) [euspeclibcmpd455] | -0.148
27 | CC(CCc1ccccc1)NC(C)C(O)c1ccc(O)cc1 (stereo not drawn) [euspeclibcmpd217] | 6.08 (active)
28 | CC(Cc1ccc(O)cc1)NCC(O)c1cc(O)cc(O)c1 (stereo not drawn) [euspeclibcmpd366] | 0.124
29 | C[C@@H]([C@H](O)c1ccccc1)N(C)C [euspeclibcmpd1255] | 0.2
30 | CC1(C)C(C=C(Cl)Cl)C1C(=O)OC(C#N)c1cccc(Oc2ccccc2)c1 (stereo not drawn) [euspeclibcmpd1141] | -0.358
31 | O=C(COc1ccc2ccccc2c1)N1CCN(Cc2ccc3c(c2)OCO3)CC1 | 4.61 (active)
32 | O=C(COc1ccc(Br)cc1Cl)N1CCN(Cc2ccc3c(c2)OCO3)CC1 | 0.363
33 | C=CCc1ccc2c(c1)OCO2 [euspeclibcmpd1477] | -0.318
34 | CCOP(=S)(OCC)Oc1nc(Cl)c(Cl)cc1Cl [euspeclibcmpd1024] | 0.883
35 | COc1cccc2c1cc([N+](=O)[O-])c1c(C(=O)O)cc3c(c12)OCO3 [euspeclibcmpd2326] | 0.769
36 | COC(C)CC(=O)Nc1ccc([N+](=O)[O-])c(C(F)(F)F)c1 (stereo not drawn) | 1.79
37 | N=c1ccc(C(N)=O)c[nH]1 [euspeclibcmpd1777] | 0.117
38 | CN1C2CC[C@@H]1C[C@@H](OC(=O)C(CO)c1ccccc1)C2 (stereo partly drawn) [euspeclibcmpd2101] | 0.179
